This is a sample that favours compounds with a hit; in the whole collection about 7.6% have one here.
KB-3-1 tox: KB-3-1 parental cell cytotoxicity; KB-3-1 viability, CellTiter-Glo ATP luminescence, 72 h; AID 1347075; Potency, µM (top dose mostly 46.1 µM), actives largely listed as cytotoxic; 400,000 compounds, 1.4% hits; also: potency is read from the fitted curve at half-maximal effect; % is scaled to controls: 0 for no effect and ±100 for the full control effect; nearly all actives have a fitted effect of over 60% in size
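Screening of KB-3-1 cells (DMEM, 10% FBS, phenol-red free) ran from lowest to highest compound concentration; after 72 h at 37 °C viability was read luminescently and curves fitted.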
KB-V1 MDR tox: KB-V1 MDR subline cytotoxicity. AID 1347076. KB-V1 MDR cells viability, CellTiter-Glo, 72 h. 400,000 compounds, 3.4% hits. Potency, µM (titrated, usually from 46.1 µM), usual class: cytotoxic; also: potency is read from the fitted curve at half-maximal effect; % is scaled to controls: 0 for no effect and ±100 for the full control effect; nearly all actives have a fitted effect of over 60% in size
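KB-V1 MDR subline cells in DMEM (phenol-red free, 10% FBS) exposed to compounds in qHTS concentration series for 72 h at 37 degrees C. Viability read by CellTiter-Glo luminescence; concentration-effect curves fitted after normalization and correction.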
MCF10A rerep: inducers of DNA re-replication in MCF 10A breast cells; MCF 10A DNA re-replication, Hoechst nuclear intensity, 48 h; 350,000 compounds, 2.9% hits; Potency, µM (doses to about 46.1 µM), for inactives: top-dose activity, positive = re-replication, actives largely listed as activators; also: potency is read from the fitted curve at half-maximal effect; % of control where 0% means no effect; nearly all actives have a fitted effect of over 50% in size
KCNH2 3.1 inh: blocks the human KCNH2 3.1 channel isoform; U2OS KCNH2 3.1, thallium flux FluxOr; stronger effect = lower value; activity change, % (tested at about 1.8 µM); 340,000 compounds, 0.95% hits; AID 720553;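 active = maximum activity change below -70%; inconclusive = maximum activity change from -70% to -50%; inactive = maximum activity change above -50%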;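 also: thallium influx rate constant from kinetic fluorescence after stimulation buffer; % is scaled to controls: 0 for no effect and ±100 for the full control effect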
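Thallium flux read-out: FluxOr dye with Red40 quencher in HBSS/HEPES, 45 min at RT. Rate constants from kinetic reads were normalized to positive and negative DMSO controls. Cells: U2OS virally expressing the 3.1 isoform.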
SW480 rereplic: inducers of DNA re-replication in SW480 colon cancer cells | SW480 DNA re-replication, Hoechst DNA content imaging, 48 h | Potency, µM (titrated, usually from 46.1 µM), for inactives: at the highest dose re-replication activation, hits mostly activators | 340,000 compounds, 1.8% hits; also: potency is read from the fitted curve at half-maximal effect; % of control where 0% means no effect; nearly all actives have a fitted effect of over 55% in size
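Cells (250 per well) received 23 nL compound or DMSO by pin tool and were kept 48 hr at 37 C, 5% CO2. Nuclei were then stained with Hoechst for 40 min and scanned for DNA content.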
hERG WT inh: inhibitors of human wildtype KCNH2 potassium channel; activity change, % at 1.84 µM; Q12809; 340,000 compounds, 0.37% hits; U2OS, BacMam KCNH2, thallium flux FluxOr; stronger effect = lower value;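 active = maximum activity change below -70%; inconclusive = maximum activity change between -70% and -50%; inactive = maximum activity change above -50%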; also: % is scaled to controls: 0 for no effect and ±100 for the full control effect
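U2OS cells transduced with wild-type KCNH2 virus are loaded with FluxOr dye for 45 min, and thallium flux is measured in kinetic reads before and after stimulation buffer. Rate constants are normalized to DMSO controls.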
Numbers without * were called inactive; [ ] = another dose, or the depositor's remark. Unless noted, calls follow the shape of the dose curve; as a rule, active = well fitted curve in the direction sought with a large enough effect; inconclusive = small, poorly fitted or top-dose-only effect, or another doubt; inactive = no such curve, though single readings can be large; an effect the other way counts as inactive or inconclusive.

What do the screens show for `Cc1cccc(N(C)C(=O)CCS(=O)(=O)c2ccc3c(c2)oc(=O)n3C)c1`?
KB-3-1 tox: inactive; KB-V1 MDR tox: inactive

How did CN(C)S(=O)(=O)c1ccc2[nH]cc(/C=C/c3nc4ccccc4c(=O)n3-c3ccccc3)c2c1 do in these assays?
KB-3-1 tox: inactive; KB-V1 MDR tox: inconclusive; MCF10A rerep: inconclusive; KCNH2 3.1 inh: -8; SW480 rereplic: 3.3µM*; hERG WT inh: 2

How did CCCNC(=O)c1ccc2c(=O)c(O)c(-c3cccc(Br)c3)[nH]c2c1 do in these assays?
KB-3-1 tox: 12µM*; KB-V1 MDR tox: inactive; MCF10A rerep: -34%; KCNH2 3.1 inh: 11; SW480 rereplic: -19%[9.22 µM]; hERG WT inh: 0

How did COc1cc(OC)c(NS(=O)(=O)c2ccc(Cl)c(C(=O)OC(C)C(=O)N3CCCC3)c2)cc1Cl (stereo unspecified) do in these assays?
KB-3-1 tox: 16µM*; KB-V1 MDR tox: 2.3µM*; MCF10A rerep: inconclusive; KCNH2 3.1 inh: -5; SW480 rereplic: -4%; hERG WT inh: -3

What do the screens show for `O=C(NC12CC3CC(CC(C3)C1)C2)c1ccc([N+](=O)[O-])o1`?
KB-3-1 tox: 5.2µM*; KB-V1 MDR tox: inactive; MCF10A rerep: 8.2µM*; KCNH2 3.1 inh: -16; SW480 rereplic: inconclusive; hERG WT inh: 6

What do the screens show for `CN1CCN(C(=O)C2CCCCC2)CC1`?
MCF10A rerep: 1%; SW480 rereplic: 2%

Results for CCc1nc(N)nc(N)c1-c1ccc(Cl)c([N+](=O)[O-])c1 ?
KB-3-1 tox: 0.65µM*; KB-V1 MDR tox: inactive; MCF10A rerep: 15%; KCNH2 3.1 inh: 2; SW480 rereplic: -4%; hERG WT inh: 5

How did CN(C)Cc1ccccc1CNC(=O)c1cccc(S(=O)(=O)Nc2ccc3c(c2)OCO3)c1 do in these assays?
KB-3-1 tox: inactive; KB-V1 MDR tox: inactive; KCNH2 3.1 inh: -36; hERG WT inh: 44

What do the screens show for `COc1ccc(CNC(=O)c2sc(=O)n(Cc3ccc(C)cc3)c2C)cc1`?
KB-3-1 tox: inactive; KB-V1 MDR tox: 21µM*

Results for Cc1ccc(-c2cc(C(=O)N3CCN(c4ncccn4)CC3)c3ccccc3n2)cc1 ?
KB-3-1 tox: inactive; KB-V1 MDR tox: inconclusive; MCF10A rerep: inconclusive; KCNH2 3.1 inh: -71*; SW480 rereplic: 7%; hERG WT inh: -7

What do the screens show for `CCOC(=O)C[C@H]1c2cc(F)ccc2S(=O)(=O)N1C1CCCCC1`?
KB-3-1 tox: inactive; KB-V1 MDR tox: inconclusive; MCF10A rerep: 1%; KCNH2 3.1 inh: 9; SW480 rereplic: -5%; hERG WT inh: -10

Results for COc1ccccc1NC(=O)c1ccc(NS(=O)(=O)c2ccc(F)c(Cl)c2)cc1 ?
KB-3-1 tox: inactive; KB-V1 MDR tox: inactive; MCF10A rerep: inconclusive; KCNH2 3.1 inh: 8; SW480 rereplic: 0%; hERG WT inh: -5

How did COc1ccc(C2CC(=O)c3cc(-c4nc(-c5cccc([N+](=O)[O-])c5)cs4)c(=O)n(-c4ccccc4C)c3C2)cc1 (stereo unspecified) do in these assays?
KB-3-1 tox: inactive; KB-V1 MDR tox: inconclusive

Results for Cn1c(C(=O)N2CCN(c3cccc(C(F)(F)F)c3)CC2)cc2sccc21 ?
KB-3-1 tox: inactive; KB-V1 MDR tox: inactive; MCF10A rerep: inconclusive; KCNH2 3.1 inh: -5; SW480 rereplic: 23µM*; hERG WT inh: -5

How did CCc1cc(C(=O)c2ccccc2OC)c(N)s1 do in these assays?
KB-3-1 tox: inactive; KB-V1 MDR tox: inconclusive; MCF10A rerep: -11%; KCNH2 3.1 inh: 11; SW480 rereplic: 2%; hERG WT inh: -22

What do the screens show for `CCOc1ccccc1NC(=O)CNS(=O)(=O)c1ccc2nc(C)sc2c1`?
KB-3-1 tox: inactive; KB-V1 MDR tox: inactive; MCF10A rerep: 1%; KCNH2 3.1 inh: -25; SW480 rereplic: 1%; hERG WT inh: 2

High-throughput results deposited in PubChem by National Center for Advancing Translational Sciences (NCATS).
